Only some compounds are listed: those with a hit (about 2.8% of all), similar ones and a draw of the others.
PI5P4K alpha inh = inhibitors of human PI5P4K alpha. P48426. PI5P4Kalpha enzyme, ADP-Glo luminescence, 60 min; active compounds read low. max response, %. 1.2% of 330,000 active. AID 652105; active = max response of -50% or lower; inconclusive = between -30% and -50%; inactive = -30% or higher; note: value at the top dose of about 77 µM; % is set by controls: 0 for no effect and ±100 for the full control effect
Target sequence (P48426 whole entry, looked up): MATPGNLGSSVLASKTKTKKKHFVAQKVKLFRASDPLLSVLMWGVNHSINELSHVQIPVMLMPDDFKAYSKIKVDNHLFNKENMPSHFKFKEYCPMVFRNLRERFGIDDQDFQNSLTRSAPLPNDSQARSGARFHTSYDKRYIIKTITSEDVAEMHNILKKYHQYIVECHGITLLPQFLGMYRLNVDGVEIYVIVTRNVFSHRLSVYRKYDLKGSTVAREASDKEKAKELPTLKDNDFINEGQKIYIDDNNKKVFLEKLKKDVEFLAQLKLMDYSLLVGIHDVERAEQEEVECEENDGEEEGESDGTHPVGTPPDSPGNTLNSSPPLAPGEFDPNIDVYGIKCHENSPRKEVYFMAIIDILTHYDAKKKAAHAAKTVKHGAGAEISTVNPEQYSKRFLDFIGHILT
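qHTS, 1536-well: enzyme/substrate mix, compound by pin tool, 5 microM ATP final; RT 60 min; ADP-Glo reagents 1 (45 min) then 2 (30 min); luminescence.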
Pol kappa inh = DNA polymerase kappa (human) inhibition | Q9UBT6 | purified Pol kappa, fluorescent DNA synthesis assay, 10 min | Potency, µM (top dose mostly 107 µM), inactives show top-dose activity, negative = inhibition, most hits filed as inhibitors | 0.53% of 400,000 active; note: potency is the fitted concentration of half-maximal effect; % is set by controls: 0 for no effect and ±100 for the full control effect
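10 nM Pol kappa preincubated 15 min at room temperature with compounds, then reaction started with substrate at 50 nM final. Fluorescence read kinetically at 0 and 10 min; buffer-only wells served as negative control.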
WRN inhibitor = WRN helicase (human) inhibition; WRN helicase unwinding, fluorescent forked duplex, kinetic; Potency, µM (top dose mostly 114 µM), for the others: at the top dose activity change, negative = inhibition, hits mostly inhibitors; 0.46% of 360,000 active; AID 651768; note: potency is the fitted concentration of half-maximal effect; % is set by controls: 0 for no effect and ±100 for the full control effect; nearly all actives have a fitted effect of over 55% in size
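Screening of the MLSMR collection measured strand separation of a quenched forked DNA duplex (100 nM) by 20 nM WRN with 2 mM ATP, all final. Compounds were preincubated with enzyme 15 min at room temperature.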
Pol eta inh = DNA polymerase eta (human) inhibition | Potency, µM (doses to about 114 µM), for the others: top-dose activity change, negative = inhibition, most hits filed as inhibitors | recombinant Pol eta, fluorescent DNA replication assay | AID 588591 | 1.2% of 390,000 active; note: potency is the fitted concentration of half-maximal effect; % is set by controls: 0 for no effect and ±100 for the full control effect
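Fluorescent replication assay: 50 nM final substrate added after a 15 min room-temperature compound preincubation with 10 nM enzyme. Signal taken at 0 min and again at 10 min.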
Pol iota inh = inhibitors of human DNA polymerase iota; Pol iota fluorescent replication assay, 10 min; AID 588590; Potency, µM (top dose mostly 115 µM), for inactives: at the highest dose activity, negative = inhibition, usual class: inhibitors; Q9UNA4; 1% of 390,000 active; note: potency is the fitted concentration of half-maximal effect
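Fluorescent replication assay read twice, at 0 min and 10 min after adding 50 nM (final) substrate. Enzyme (10 nM) and compounds were first incubated 15 min at room temperature; enzyme-free buffer wells were negative controls.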
Pol beta inh-1 = DNA polymerase beta (human) inhibition | Potency, µM (highest dose often 114 µM), for the others: top-dose activity change, negative = inhibition, actives largely listed as inhibitors | Pol beta primer extension/strand displacement, fluorescence kinetic | P06746 | 1.3% of 340,000 active | AID 485314; note: potency is the fitted concentration of half-maximal effect; % is set by controls: 0 for no effect and ±100 for the full control effect
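Pol beta (10 nM) and compounds were preincubated 15 min at room temperature, then 50 nM substrate (final) started primer extension/strand displacement. Reads were taken at 0 and 10 min; concentration-response data were fitted to a four-parameter Hill equation.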
Pol beta inh-2 = Inhibitors of human DNA polymerase beta, hit validation | Potency, µM, hits mostly inhibitors | AID 540280 | 87% of 250 active | shares compounds with Pol beta inh-1 | Pol beta primer extension/strand displacement, fluorescence kinetic; calls by dose curve; note: potency is the fitted concentration of half-maximal effect
Klenow counter = Klenow polymerase inhibition, pol beta selectivity check; Klenow exo- polymerase counter-screen, fluorescent DNA substrate; shares compounds with Pol beta inh-1; 250 tested, under 10 active; activity change, negative = inhibition, % at 57.1 µM; AID 540300
HIV RT counter = inhibits HIV-1 reverse transcriptase in counter-screen | shares compounds with Pol beta inh-1 | AID 540301 | activity % (negative = inhibition, positive = activation), % at 57.1 µM | HIV-1 RT polymerase activity, counter-screen | 250 tested, under 10 active
POLB inh gel = validation of human DNA polymerase beta inhibitors. 91% of 110 active. shares compounds with Pol beta inh-1. AID 540325. radiolabeled primer extension gel assay, phosphorimager. inhibition, % at 10 µM;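 active = inhibition at 10 µM of 30% or more; inconclusive = no clear call, values can overlap the other calls; inactive = inhibition at 10 µM under 30%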
* marks the source's active call; other numbers are inactive results; ? = inconclusive; nt = not tested or not shown; [ ] = remark or other dose. Unless noted, calls come from the whole dose curve; as a rule, active = well fitted curve in the direction sought with a large enough effect; inconclusive = small, poorly fitted or top-dose-only effect, or another doubt; inactive = no such curve, though single readings can be large; an effect the other way counts as inactive or inconclusive.

SMILES	PI5P4K alpha inh	Pol kappa inh	WRN inhibitor	Pol eta inh	Pol iota inh	Pol beta inh-1	Pol beta inh-2	Klenow counter	HIV RT counter	others
O=C(Nc1ccc2nc(SCC(=O)N3CCCC3)sc2c1)c1ccccc1F	nt	-21%	nt	-5%	9%	-25%	nt	nt	nt
NC(=O)c1c(NC(=O)CSc2nnc(-c3ccco3)n2-c2ccccc2)sc2c1CCC2	-65*	?	-31%	10µM*	?	4.5µM*	13*	-16	14
CCOc1ccc2nc(Cl)c(C3CC(c4ccco4)=NN3S(C)(=O)=O)cc2c1 (stereo not drawn)	-16	-19%	-3%	-8%	?	5%	nt	nt	nt
Cc1c(CCC(=O)NCc2ccc(F)cc2)c(=O)oc2cc(O)ccc12	nt	12%	nt	-16%	32%	6%	nt	nt	nt
CC1(OC(=O)c2cccs2)C(=O)C=C2C=C3CCCN3C=C2C1=O (stereo not drawn)	-60*	11µM*	?	22µM*	4.5µM*	14µM*	28*	9	21
Cc1ccc(C(=O)NN2CC(O)=C(c3nc(-c4cccc([N+](=O)[O-])c4)cs3)C2=N)cc1	-24	-10%	-2%[57.1 µM]	-9%	?	5µM*	?	-28	27
CN(C(=O)c1cc2c(=O)n3ccccc3nc2n1C)C1CCCCC1	0	-1%	-33%	-9%	17%	0%	nt	nt	nt
O=C(Nc1sc2c(c1C(=O)NCc1ccco1)CCCC2)c1ccc2c(c1)OCO2	nt	-29%	-15%	-11%	?	13µM*	?	-26	31
O=C(O)C1C2C=CC(C2)C1C(=O)NCc1cccs1 (stereo not drawn)	-2	0%	-5%	-13%	47%	?	nt	nt	nt
CCc1nc2ccc(C(=O)NCCc3ccco3)cc2nc1CC	-2	-1%	-4%	-7%	-20%	-3%	nt	nt	nt
Cc1ccnc2c(Cl)c(Cl)ccc12	nt	-2%	nt	nt	19%	nt	nt	nt	nt
O=C(OCC(=O)N1CCCC1)c1ccccc1C(=O)c1ccccc1	-6	7%	-4%	8%	-5%	nt	nt	nt	nt
O=C(O)c1ccc(-c2ccc(-c3ccccc3)cc2)s1	nt	nt	nt	nt	nt	16µM*	20*	-4	43
CNc1ccc(Br)cc(C(=O)/C=C/c2cc(OC)ccc2OC)c1=O	-28	?	-9%[11.6 µM]	14µM*	?	13µM*	28*	6	-24	POLB inh gel=43*
Nc1c(C(=O)NCC2CCCO2)sc2nc3c(c(-c4ccco4)c12)CC/C3=C\c1ccco1 (stereo not drawn)	-100*	0.71µM*	2.8µM*	0.71µM*	0.79µM*	2.8µM*	11*	-7	-5
O=C(CSc1nc2scc(-c3ccco3)c2c(=O)n1-c1ccccc1)NCC1CCCO1 (stereo not drawn)	?	-41%	-23%	?	40µM*	11µM*	?	-33	25	POLB inh gel=70*
O=C(COC(=O)C1CCN(S(=O)(=O)c2cc([N+](=O)[O-])ccc2Cl)CC1)Nc1ncc(Cl)cc1Cl	-50*	79µM*	?	8.9µM*	?	8.9µM*	28*	-11	-23	POLB inh gel=86*
COc1ccc(Cc2nnc(NC(=O)Cc3cccs3)s2)cc1OC	-92*	79µM*	?	6.3µM*	?	8.9µM*	?	-25	42
CSCCC(NC(=O)c1ccccc1Cl)C(=O)N1CCCCCCC1 (stereo not drawn)	3	11%	0%	-15%	26%	nt	nt	nt	nt
COc1cc(NC(=O)c2cccs2)c(C(=O)OCC(=O)NCc2ccco2)cc1OC	-24	79µM*	?	10µM*	?	13µM*	32*	4	17
O=C(OCC(=O)N1CCN(C(=O)c2ccco2)CC1)c1cc(-c2ccco2)nc2ccccc12	nt	25µM*	50µM*	32µM*	8.9µM*	3.2µM*	3.5*	-24	?
CC(C)(C)c1nc2ccccc2c2nnc(SCC(=O)Nc3nc4ccccc4s3)n12	nt	-23%	-22%[57.1 µM]	-16%	45µM*	0.18µM*	?	2	32	POLB inh gel=85*
CC1=C(C(=O)OCc2ccccc2)C(c2cccc(Cl)c2Cl)NC(=O)N1CCCCCC(=O)O (stereo not drawn)	-3	-3%	-6%	-11%	13%	0%	nt	nt	nt
Cc1cccc(C)c1OC(=O)c1ccccc1	2	-2%	6%	-3%	2%	nt	nt	nt	nt
Cc1cccc(/C=N/NC(=O)c2ccc(NC(=O)c3cccc(Cl)c3)cc2)n1	-2	-9%	-16%	-3%	?	?	nt	nt	nt
SMILES	PI5P4K alpha inh	Pol kappa inh	WRN inhibitor	Pol eta inh	Pol iota inh	Pol beta inh-1	Pol beta inh-2	Klenow counter	HIV RT counter	others
O=C(O)c1ccc2c(c1)C(=O)N(c1cccc(-c3nc4ccccc4s3)c1)C2=O	-1	-16%	-30%	-7%	11%	18µM*	14*	-28	25
Cc1ccc(S(=O)(=O)N2CCN(C(=O)c3ccccc3)CC2)cc1	-2	-13%	1%	-5%	-2%	-7%	nt	nt	nt
COc1ccc(/C=C2\C(=N)N3N=C(CC(=O)N4CCOCC4)SC3=NC2=O)cc1	-4	0%	11%	-7%	?	3%	nt	nt	nt
O=C(Nc1cc(Cl)cc(Cl)c1)c1ccc(Cn2c(=O)[nH]c3ccsc3c2=O)cc1	-18	-11%	-11%	?	-6%	14µM*	?	-27	26	POLB inh gel=93*
COc1ccc(NC(=O)N(C)C[C@@H]2OCc3cn(nn3)CCCC(=O)N([C@@H](C)CO)C[C@H]2C)cc1	-3	nt	-2%	-14%	nt	nt	nt	nt	nt
COc1ccccc1CNC(=O)CSC1=NCCS1	2	-3%	-5%	-20%	?	-1%	nt	nt	nt
COc1ccc(CCNC(=O)CO/N=C/c2cc3c(cc2Br)OCO3)cc1OC	-4	-10%	1%	-11%	130%	6%	nt	nt	nt

Compound activity: PubChem, National Center for Advancing Translational Sciences (NCATS)
